KB-V1 cytotox: kills drug-selected multidrug resistant KB-V1 cells. KB-V1 MDR cells viability, CellTiter-Glo, 72 h. Potency, µM (top dose mostly 46.1 µM), hits mostly cytotoxic. 400,000 compounds, 3.4% hits; note: % is set by controls: 0 for no effect and ±100 for the full control effect; nearly all actives have a fitted effect of over 60% in size
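Potencies derive from concentration-effect curves fitted to normalized luminescence (CellTiter-Glo) of KB-V1 cells treated for 72 h at 37 degrees C in phenol-red-free DMEM containing 10% FBS.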
KB-3-1 tox: KB-3-1 parental cell cytotoxicity. 400,000 compounds, 1.4% hits. Potency, µM (doses to about 46.1 µM), most hits filed as cytotoxic. KB-3-1 viability, CellTiter-Glo ATP luminescence, 72 h; note: % is set by controls: 0 for no effect and ±100 for the full control effect; nearly all actives have a fitted effect of over 60% in size
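Viability of parental KB-3-1 cells, measured by CellTiter-Glo luminescence, followed a 72 h incubation at 37 °C with pinned compounds in phenol-red-free DMEM containing 10% FBS.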
HT1080-NT tox: kills 2HG-producing HT-1080-NT fibrosarcoma cells; Potency, µM (titrated, usually from 46.1 µM), for the others: top-dose activity, negative = less viability, actives largely listed as cytotoxic; 360,000 compounds, 1.6% hits; HT-1080-NT fibrosarcoma viability, CellTiter-Glo ATP luminescence, 48 h; AID 686970;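 note: NT is the 2HG producing partner of a matched IDH1 knockdown line; 0% = DMSO-treated cells and -100% = media-only wells without cells; nearly all actives have a fitted effect of over 55% in size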
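750 cells/well, RPMI + 5% FBS; 2 h settle, compound pin-transfer, 48 h at 37 degrees C. CellTiter-Glo 10 min RT, luminescence. Normalized to DMSO and media-only wells.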
ATXN viability: reduces viability in counter-screen for ATXN expression inhibitors. S2 cells (HEK-293 line with an ATXN2-luciferase reporter) viability, CellTiter-Fluor protease fluorescence, 24 h. Potency, µM (top dose mostly 56.7 µM), usual class: cytotoxic. 400,000 compounds, 0.49% hits; note: nearly all actives have a fitted effect of over 40% in size
HT1080 IDH1KD tx: toxicity to HT-1080 IDH1 knockdown cells (counter line) | Potency, µM (top dose mostly 46.1 µM), for the others: top-dose activity, negative = toxicity, most hits filed as cytotoxic | HT-1080 IDH1 knockdown viability, ATP luminescence, 48 h | AID 686971 | 360,000 compounds, 2% hits;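 note: 0% = DMSO wells and -100% = cell-free medium wells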
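Assay cells: HT-1080 with IDH1 knockdown, 750 per well, RPMI/5% FBS. Exposure: 48 h at 37 °C following 2 h pre-incubation. Read: CellTiter-Glo luminescence; fitted concentration-response, curve class assigned.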
ATXN2 expr inh: ATXN2 expression inhibition; HEK-293 ATXN2-luciferase reporter, luminescence, 24 h; Potency, µM (top dose mostly 57 µM), for the others: at the top dose activity change, negative = inhibition, usual class: inhibitors; 360,000 compounds, 0.72% hits; AID 1745845; note: % is set by controls: 0 for no effect and ±100 for the full control effect; nearly all actives have a fitted effect of over 55% in size
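ATXN2-luciferase reporter cells (luciferase flanked by upstream and downstream ATXN2 gene portions) were treated 24 h at 37 °C with compounds at up to 57 uM. SteadyGlo luminescence gave expression; GF-AFC fluorescence gave viability.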
The depositor's hits bear a star; i = inactive; ? = inconclusive; . = no result given; [ ] = dose if it differs, or a comment. Rows were chosen to be rich in hits. Some 6.2% of all compounds tested hit in one or more screens of this group. Calls come from the whole dose curve; as a rule, active = well fitted curve in the direction sought with a large enough effect; inconclusive = small, poorly fitted or top-dose-only effect, or another doubt; inactive = no such curve, though single readings can be large; an effect the other way counts as inactive or inconclusive. Potency is the fitted concentration of half-maximal effect.

SMILES | KB-V1 cytotox | KB-3-1 tox | HT1080-NT tox | ATXN viability | HT1080 IDH1KD tx | ATXN2 expr inh
CN1CCN(/N=C/c2c3ccccc3c(Cl)c3ccccc23)CC1 | ? | i | 23µM* | i | 21µM* | -17%
Cc1cccc(N(Cc2ccccc2)C(=O)CCl)c1 | ? | i | 1.5µM* | 0.53µM* | 1.3µM* | 0.75µM*
Cc1ccc(CNC(=O)C2CCN(S(=O)(=O)c3ccc4c(c3)CCCN4C(=O)C3CCC3)CC2)cc1 | ? | ? | . | i | . | -1%
COc1cccc(CNS(=O)(=O)c2ccc3[nH]c4c(c3c2)CCCCC4)c1 | 21µM* | 21µM* | . | ? | . | ?
CNc1nc(NCc2ccccc2)c2ccccc2n1 | i | ? | ? | i | ? | ?
COc1ccc(N(CC(=O)NCCSc2ccccc2)S(C)(=O)=O)cc1 | i | ? | -5% | i | -7% | -4%
CC(=O)c1ccc(NC(=O)CSc2nnc(-c3ccncc3)n2C2CC2)cc1 | i | i | -7% | i | -3% | 7%
CCCCCn1c(NCc2ccco2)nc2ccccc21 | i | i | -18% | ? | 2% | -13%
CC(C)OC(=O)NC(C)(C)COC(=O)Nc1cccc(Cl)c1 | 9.2µM* | ? | -24% | i | -18% | -24%
COc1ccc(NC(=O)CSc2nc(=O)n(CCN3CCOCC3)c3c2CCCC3)c(OC)c1 | 8.2µM* | i | 4% | i | 4% | -3%
N#C/C(=C/c1ccc(-c2ccc([N+](=O)[O-])cc2)o1)C(=O)Nc1nc(-c2cccs2)cs1 | i | i | -3% | i | 0% | 3%
COc1ccc(C2C=CC(=O)CC2)c(OC)c1 (centres undefined) | i | ? | ? | i | ? | -10%
O=[N+]([O-])c1ccc(-c2ccc(/C=N/Nc3nc(N4CCCC4)nc(N4CCCC4)n3)o2)cc1 | i | i | 2% | i | 7% | 0%
CC(=O)OC(C)(C)/C=C/C(=O)[C@](C)(O)C1[C@H](O)C[C@@]2(C)C3CC=C4C(C=C(O[C@@H]5O[C@H](CO)[C@@H](O)[C@H](O)[C@H]5O)C(=O)C4(C)C)[C@]3(C)C(=O)C[C@]12C (some centres undefined) | ? | ? | ? | ? | 23µM* | 0%
CCOC(=O)/C(C#N)=C1/SC(CC)C(=O)N1c1ccc(Br)cc1 (centres undefined) | 8.2µM* | i | -2% | i | 14% | 5%
COc1ccc(C(=O)/C=C/c2cccs2)c(OC(=O)c2cccc([N+](=O)[O-])c2)c1 | i | 7.3µM* | -1% | ? | -2% | 71%
COC(=O)[C@H](Cc1ccccc1)N1C/C=C\COc2c(Cl)cc(Cl)cc2S1(=O)=O | i | i | 1% | i | 7% | 6%
COc1cc(-c2nc3ccc(Cl)cn3c2Nc2ccc3c(c2)OCO3)ccc1O | i | i | . | 18µM* | . | ?
COc1ccc(C2SCC(=O)N2CCc2ccc(OC)c(OC)c2)cc1 (centres undefined) | ? | ? | ? | i | 18µM* | ?
O=C(O)C1C2CCC(O2)C1C(=O)Nc1ccc(Br)cc1F (centres undefined) | i | i | -6% | i | -4% | .
CC(=O)Nc1ccc(Nc2cc(C(C)C)nc3c(-c4ccccc4)c(C)nn23)cc1 | i | 5.8µM* | ? | ? | ? | ?
COc1cc(F)ccc1-c1csc(C(O)c2ccccc2)n1 (centres undefined) | i | i | -4% | i | -12% | 8%
CC1(C)Nc2cccc3c(N=Nc4ccc(N=Nc5ccccc5)c5ccccc45)ccc(c23)N1 | ? | i | . | . | . | .
CCOC(=O)C1=C(C)NC(=O)NC1c1ccc(-c2ccc(F)cc2)o1 (centres undefined) | ? | i | -2% | i | -15% | -25%
CNC(=O)c1nnsc1S(=O)c1ccc(Cl)cc1 (centres undefined) | i | ? | 15µM* | ? | 23µM* | 35%[11.3 µM]
SMILES | KB-V1 cytotox | KB-3-1 tox | HT1080-NT tox | ATXN viability | HT1080 IDH1KD tx | ATXN2 expr inh
Cc1cc(C)c(S(=O)(=O)Nc2cccc3nsnc23)c(C)c1 | 15µM* | 18µM* | -1% | i | 0% | -5%
COC(=O)[C@@H]1C[C@@H](NC(=O)c2cnsn2)CN1Cc1ccc(Cl)cc1 | . | . | . | i | . | .
CC(C)(C)c1ccc(CN2C3=NCCCN3c3ccccc32)cc1 | ? | ? | ? | ? | 23µM* | ?
Nc1c(C(=O)Nc2ccc3c(c2)OCCO3)nnn1CCc1ccccc1 | ? | 6.5µM* | ? | i | ? | 12%
Cc1onc(-c2ccccc2Cl)c1C(=O)Nc1cccc(-c2nc3ncccn3c2C)c1 | 8.2µM* | i | -2% | i | -8% | 1%
Fc1ccc(-c2csc(Nc3ccccn3)n2)c(F)c1 | ? | 18µM* | ? | i | ? | 50%
COc1ccc(C)cc1N(C(=O)c1ccccc1)c1nc2ccccc2s1 | i | i | -11% | i | -10% | -4%
Cc1ncc(C(O)c2ccc(N(C)C)cc2)n1Cc1ccccc1 (centres undefined) | i | i | -13% | i | 3% | .
COC(=O)c1cc(=O)nc2sc3cc(OC)ccc3n12 | i | i | 17% | i | 18% | 33%
CCn1c(=O)c2c(nc(SCc3ccccn3)n2C)n(C)c1=O | 15µM* | ? | -14% | i | 5% | 9%
CC1C(=O)C(C)C(c2ccc(Br)cc2)NC1c1ccc(Br)cc1 (centres undefined) | i | i | 0% | ? | -11% | .
CC(C)CCN1C(=O)CCC1(C)C(=O)NC1CCCCCCC1 (centres undefined) | i | i | 0% | i | -4% | 2%
CCn1c(-c2ccccc2F)nc2cc(NC(C)=O)cc(C(=O)N3CCCC3c3nccs3)c21 (centres undefined) | . | . | . | i | . | .
Cn1c(N2CCOCC2)nc2c1c(=O)n(Cc1ccc(Cl)cc1)c(=O)n2C | 23µM* | i | 4% | i | 3% | 4%
CCCn1nnnc1SCC(=O)NCc1ccc(OC)cc1 | i | i | 8% | i | 7% | 0%
CCn1c(C)cc(/C=C2/SC(=O)N(C(C)C(=O)OC)C2=O)c1C (centres undefined) | i | ? | ? | i | -9% | 35%

From PubChem BioAssay
